Laboratory results taken from PubChem BioAssay (Tox21).
Inconclusive results are not listed. Activity calls are given as the source filed them. Unless noted, calls follow the shape of the full dose curve.

What was measured:
[1] = Nuclear factor erythroid 2-related factor 2/antioxidant responsive element (Nrf2/ARE) small molecule agonists: qHTS cell viability counter screen in human keratinocytes (AID 1919968; active = well fitted curve in the direction sought with a large enough effect in the repeat runs; an effect the other way counts as inactive or inconclusive; also: nearly all actives have a fitted effect of over 55% in size)
Summary of the method: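 CellTiter-Fluor fluorescence, read 1 h after reagent, gave viability in the same wells as the ARE-luciferase assay. KeratinoSens cells (1,500/well) had 23 h compound exposure at 37 C/5% CO2 following 5 h plating.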

[2] = Nuclear factor erythroid 2-related factor 2/antioxidant responsive element (Nrf2/ARE) small molecule agonists: luciferase reporter gene qHTS assay in human keratinocytes (AID 1919969); also: nearly all actives have a fitted effect of over 35% in size
[3] = target: Gonadotropin-releasing hormone receptor (Homo sapiens) (UniProt P30968); assay: Human gonadotropin-releasing hormone receptor (GnRHR) small molecule agonists, calcium flux assay in GnRHR-HEK293 cells (AID 1920063); also: nearly all actives have a fitted effect of over 35% in size
Chain of Gonadotropin-releasing hormone receptor (Homo sapiens) (P30968 whole entry, looked up): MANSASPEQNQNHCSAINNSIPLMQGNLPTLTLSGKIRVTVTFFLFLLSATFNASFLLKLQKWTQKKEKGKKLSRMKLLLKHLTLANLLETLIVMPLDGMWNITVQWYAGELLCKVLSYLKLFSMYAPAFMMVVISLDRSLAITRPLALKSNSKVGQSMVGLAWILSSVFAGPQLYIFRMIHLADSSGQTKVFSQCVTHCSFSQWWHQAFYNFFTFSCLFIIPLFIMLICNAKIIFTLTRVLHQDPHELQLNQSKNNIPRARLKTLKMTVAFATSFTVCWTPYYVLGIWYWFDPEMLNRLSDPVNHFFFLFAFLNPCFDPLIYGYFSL
Summary of the method: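 Agonist mode: compounds at 15 concentrations, in triplicate, went onto calcium dye-loaded GnRHR-HEK293 cells. Intracellular calcium was then followed as 480/540 nm fluorescence at 1 s intervals over 3 min.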

[4] = target: KiSS-1 receptor (Homo sapiens) (UniProt Q969F8); assay: Human kisspeptin (KISS1R) small molecule agonists, calcium flux assay in KISS1R-HEK293 cells (AID 1920064; active = well fitted curve in the direction sought with a large enough effect in the repeat runs; an effect the other way counts as inactive or inconclusive)
Chain of KiSS-1 receptor (Homo sapiens) (Q969F8 whole entry, looked up): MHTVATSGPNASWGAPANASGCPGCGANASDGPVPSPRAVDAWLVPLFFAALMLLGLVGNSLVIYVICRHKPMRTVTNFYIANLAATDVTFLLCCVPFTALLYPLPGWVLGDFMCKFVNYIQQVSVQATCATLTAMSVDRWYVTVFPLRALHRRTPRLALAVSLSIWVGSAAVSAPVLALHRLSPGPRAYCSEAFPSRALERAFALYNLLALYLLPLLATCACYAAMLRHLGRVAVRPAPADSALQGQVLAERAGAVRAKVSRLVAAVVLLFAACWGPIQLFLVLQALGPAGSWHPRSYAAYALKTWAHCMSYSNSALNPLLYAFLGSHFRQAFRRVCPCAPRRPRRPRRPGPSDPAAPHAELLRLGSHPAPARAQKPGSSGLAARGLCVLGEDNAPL
Summary of the method: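 Agonist mode: intracellular calcium rise tracked at 1 s intervals over 3 min (480/540 nm) immediately after compound addition to dye-loaded KISS1R-HEK293 stable cells. Each compound tested at 15 concentrations in triplicate.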

[5] = G protein-coupled receptor (GPCR) small molecule agonists, calcium flux assay: HEK293 wild type cell line counter screen (AID 1920065)
Summary of the method: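 Calcium flux counter screen: compound added in agonist mode at 15 concentrations in triplicate to dye-loaded parental HEK293 cells. Fluorescence (480/540) read kinetically for 3 min; ATP served as positive control.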

[6] = p53 small molecule agonists, cell-based qHTS assay with human liver microsomes (AID 1963577)
Summary of the method: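 p53RE-bla cells, 4,000/well, compound added after 5 h, with human liver microsomes 0.5 mg/mL and NADPH 0.5 mg/mL final; 16 h at 37 C, then LiveBLAzer 2 h RT, fluorescence.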

[7] = p53 small molecule agonists, cell-based qHTS assay with rat liver microsomes (AID 1963578)
Summary of the method: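 p53RE-bla cells, 4,000/well, pre-incubated 5 h, then given compounds plus rat liver microsomes (0.5 mg/mL final) and NADPH (0.5 mg/mL final). Incubation 16 h at 37 C; beta-lactamase reporter read by LiveBLAzer fluorescence after 2 h at room temperature.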

[8] = p53 small molecule agonists, cell-based qHTS assay with human liver microsomes: qHTS cell viability counter screen (AID 1963579); also: nearly all actives have a fitted effect of over 45% in size
Summary of the method: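 p53RE-bla cells, 4,000/well, dosed 5 hours after plating, with human liver microsomes (0.5 mg/mL final) plus NADPH (0.5 mg/mL final), 16 hours at 37 C. Viability read as CellTiter-Glo luminescence after 30 min at room temperature.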

[9] = p53 small molecule agonists, cell-based qHTS assay with rat liver microsomes: qHTS cell viability counter screen (AID 1963580); also: nearly all actives have a fitted effect of over 45% in size
Summary of the method: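 Rat liver microsome (0.5 mg/mL final) and NADPH (0.5 mg/mL final) co-incubation with compounds for 16 h at 37 C on HCT-116 p53RE-bla cells; cytotoxicity taken from intracellular ATP luminescence.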

[10] = p53 small molecule agonists, cell-based qHTS assay: qHTS cell viability counter screen (AID 1963581); also: nearly all actives have a fitted effect of over 45% in size
Summary of the method: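 Counter screen read by CellTiter-Glo luminescence (ATP content, 30 min at room temperature), run in the same wells as the beta-lactamase reporter read. HCT-116 p53RE-bla cells saw compounds for 16 h at 37 C.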

[11] = p53 small molecule agonists, cell-based qHTS assay (AID 1963582; active = well fitted activation curve with a large enough effect in the signal ratio in the repeat runs, not every such curve was filed as active; the % refers to the signal ratio)
Summary of the method: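 Read-out is beta-lactamase FRET fluorescence after 2 h at room temperature with LiveBLAzer B/G substrate. p53 response element-bla cells were treated 16 h at 37 C with compounds in DMSO, added 5 h after seeding.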

[12] = target: 5-hydroxytryptamine receptor 2A (Homo sapiens) (UniProt P28223); assay: 5-hydroxytryptamine receptor 2A (HTR2A) small molecule antagonists, cell-based qHTS assay (AID 1963586); also: nearly all actives have a fitted effect of over 45% in size
Chain of 5-hydroxytryptamine receptor 2A (Homo sapiens) (P28223 whole entry, looked up): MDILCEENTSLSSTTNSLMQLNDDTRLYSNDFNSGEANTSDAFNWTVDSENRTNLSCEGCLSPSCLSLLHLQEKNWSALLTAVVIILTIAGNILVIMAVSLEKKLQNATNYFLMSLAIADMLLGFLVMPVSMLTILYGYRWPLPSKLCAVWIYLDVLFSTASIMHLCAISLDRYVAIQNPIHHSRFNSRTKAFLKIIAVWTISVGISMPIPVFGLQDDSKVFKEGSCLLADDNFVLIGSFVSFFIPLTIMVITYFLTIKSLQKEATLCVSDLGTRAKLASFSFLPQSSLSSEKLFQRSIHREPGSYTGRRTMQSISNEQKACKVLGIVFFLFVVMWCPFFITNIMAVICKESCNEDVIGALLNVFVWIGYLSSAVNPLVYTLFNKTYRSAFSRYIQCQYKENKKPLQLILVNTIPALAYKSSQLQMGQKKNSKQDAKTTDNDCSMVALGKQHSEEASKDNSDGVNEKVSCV
Summary of the method: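 CHO cells stably expressing human HTR2A were plated for 18 h at 37 C, then loaded with calcium dye for 1 h. Compounds were preincubated 5 min at room temperature before DOI (4 nM solution) was added. Kinetic fluorescence was read for 3 min.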

[13] = target: 5-hydroxytryptamine receptor 2A (Homo sapiens) (UniProt P28223); assay: 5-hydroxytryptamine receptor 2A (HTR2A) small molecule agonists, cell-based qHTS assay (AID 1963587); also: nearly all actives have a fitted effect of over 30% in size
Summary of the method: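 Kinetic calcium-flux fluorescence (2 min, 1 sec intervals) after compound addition in agonist mode. HTR2A-CHO cells were cultured 18 h, then dye-loaded 1 h at 37 C.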

[14] = target: Muscarinic acetylcholine receptor M1 (Homo sapiens) (UniProt P11229); assay: Cholinergic receptor muscarinic 1 (CHRM1) small molecule antagonists, cell-based qHTS assay (AID 1963588); also: nearly all actives have a fitted effect of over 40% in size
Chain of Muscarinic acetylcholine receptor M1 (Homo sapiens) (P11229 whole entry, looked up): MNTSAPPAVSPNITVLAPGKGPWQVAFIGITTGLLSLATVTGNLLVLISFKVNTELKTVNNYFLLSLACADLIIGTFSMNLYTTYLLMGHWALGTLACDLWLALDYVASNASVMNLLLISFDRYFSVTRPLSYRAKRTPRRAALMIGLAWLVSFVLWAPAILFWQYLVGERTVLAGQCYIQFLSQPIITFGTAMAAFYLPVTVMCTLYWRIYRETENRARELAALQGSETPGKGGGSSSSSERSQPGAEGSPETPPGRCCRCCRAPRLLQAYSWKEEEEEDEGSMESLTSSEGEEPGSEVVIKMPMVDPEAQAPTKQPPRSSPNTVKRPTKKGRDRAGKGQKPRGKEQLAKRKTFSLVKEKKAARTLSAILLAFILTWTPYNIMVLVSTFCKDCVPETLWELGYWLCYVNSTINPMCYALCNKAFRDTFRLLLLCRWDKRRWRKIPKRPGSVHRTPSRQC
Summary of the method: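 Compounds were tested at 15 concentrations in three independent runs. Dye-loaded CHRM1-CHO cells were exposed 5 min at room temperature before stimulation by acetylcholine added at 50nM. Intracellular calcium was read kinetically on FDSS for 3 min.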

[15] = target: Muscarinic acetylcholine receptor M1 (Homo sapiens) (UniProt P11229); assay: Cholinergic receptor muscarinic 1 (CHRM1) small molecule agonists, cell-based qHTS assay (AID 1963589); also: nearly all actives have a fitted effect of over 35% in size
Summary of the method: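 Agonist-mode calcium-flux screen: compounds at 15 concentrations, three independent runs, were pin-transferred onto dye-loaded human CHRM1-CHO cells. Fluorescence was then recorded kinetically every second over minutes.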

[16] = cAMP Responsive Elements (CRE) small molecule agonists, cell-based qHTS assay (AID 1963590)
Summary of the method: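 Agonist mode: compound added to CRE-bla HEK 293T cells (2,000/well, 18 h after plating) for 3 h at 37 C/5% CO2. Reporter activity detected via FRET beta-lactamase substrate, 2 h room-temperature loading.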

[17] = cAMP Responsive Elements (CRE) small molecule antagonists, cell-based qHTS assay (AID 1963591; active = well fitted inhibition curve with a large enough effect in the signal ratio in the repeat runs, not every such curve was filed as active; the % refers to the signal ratio)
Summary of the method: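 Antagonist mode: compounds are added alongside the adenylyl cyclase activator NKH477 (0.25 uM final) to CRE-bla HEK293T cells for 3 h. LiveBLAzer FRET substrate, 2 h at room temperature, reports bla expression.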

[18] = target: Beta-2 adrenergic receptor (Homo sapiens) (UniProt P07550); assay: Adrenergic beta2 receptor (ADRB2) small molecule antagonists, cell-based qHTS assay (AID 1963592); also: series mostly up to about 92 µM; nearly all actives have a fitted effect of over 50% in size
Chain of Beta-2 adrenergic receptor (Homo sapiens) (P07550 whole entry, looked up): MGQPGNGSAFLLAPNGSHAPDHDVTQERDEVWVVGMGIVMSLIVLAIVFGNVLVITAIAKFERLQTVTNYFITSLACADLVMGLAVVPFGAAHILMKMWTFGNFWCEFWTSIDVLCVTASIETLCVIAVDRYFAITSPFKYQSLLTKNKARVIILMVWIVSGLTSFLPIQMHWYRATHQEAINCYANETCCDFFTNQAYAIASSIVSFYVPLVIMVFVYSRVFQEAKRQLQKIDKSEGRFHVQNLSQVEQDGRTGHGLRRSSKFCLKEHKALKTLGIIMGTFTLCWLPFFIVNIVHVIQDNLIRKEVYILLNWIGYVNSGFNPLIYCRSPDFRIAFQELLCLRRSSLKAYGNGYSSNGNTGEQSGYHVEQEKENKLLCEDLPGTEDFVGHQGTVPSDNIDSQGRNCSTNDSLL
Summary of the method: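 Assay format: CHO-ADRB2 cells, 18-20hr seeding at 37C/5% CO2, then compound plus 1nM isoproterenol agonist mix for 0.5hr RT. Homogeneous time-resolved fluorescence cAMP detection after 1hr, expressed as 665/615 nm ratio.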

[19] = target: D(2) dopamine receptor (Homo sapiens) (UniProt P14416); assay: Dopamine D2 receptor (DRD2) small molecule agonists, cell-based qHTS assay (AID 1963594); also: nearly all actives have a fitted effect of over 35% in size
Chain of D(2) dopamine receptor (Homo sapiens) (P14416 whole entry, looked up): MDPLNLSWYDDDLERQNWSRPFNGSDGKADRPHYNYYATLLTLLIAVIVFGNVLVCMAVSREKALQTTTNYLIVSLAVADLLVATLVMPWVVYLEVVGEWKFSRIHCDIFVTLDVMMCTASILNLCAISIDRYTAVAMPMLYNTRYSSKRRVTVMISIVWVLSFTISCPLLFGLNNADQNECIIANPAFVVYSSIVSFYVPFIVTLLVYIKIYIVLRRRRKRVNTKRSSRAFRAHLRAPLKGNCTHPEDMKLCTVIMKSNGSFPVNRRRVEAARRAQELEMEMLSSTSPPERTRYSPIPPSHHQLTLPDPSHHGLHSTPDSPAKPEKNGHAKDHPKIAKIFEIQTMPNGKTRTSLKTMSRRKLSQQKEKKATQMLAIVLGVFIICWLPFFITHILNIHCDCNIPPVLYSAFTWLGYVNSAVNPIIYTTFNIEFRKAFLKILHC
Summary of the method: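 cAMP accumulation in DRD2-HEK293 cells measured by HTRF after 1 h detection; compounds added 10 min before NKH477 (200nM […]) forskolin-analogue stimulation, 30 min at room temperature, with Ro20-1724 present at 0.1 mM final.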

[20] = target: D(2) dopamine receptor (Homo sapiens) (UniProt P14416); assay: Dopamine D2 receptor (DRD2) small molecule antagonists, cell-based qHTS assay (AID 1963595; active = well fitted inhibition curve with a large enough effect in the signal ratio in the repeat runs, with a control signal flat; the % refers to the signal ratio)
Summary of the method: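 Stable D2 receptor HEK293 line, 24 h after seeding. Compound preincubated 10 min, then quinpirole (12 nM) with forskolin analogue NKH477 (200 nM), 30 min, room temperature. Detection by time-resolved FRET of cAMP.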
% is scaled to controls: 0 for no effect and ±100 for the full control effect.

O=S(=O)(O)c1cccc2ccccc12
inactive: Potency [1] | Potency [2] | Potency [3] | Potency [4] | Potency [5] | Potency [6] | Potency [7] | Potency [8] | Potency [9] | Potency [10] | Potency [11] | Potency [12] | Potency [13] | Potency [14] | Potency [15] | Potency [16] | Potency [17] | Potency [18] | Potency [19] | Potency [20]

CCC(=O)OCc1ccccc1
inactive: Potency [1] | Potency [2] | Potency [3] | Potency [4] | Potency [5] | Potency [6] | Potency [7] | Potency [8] | Potency [9] | Potency [10] | Potency [11] | Potency [12] | Potency [13] | Potency [14] | Potency [15] | Potency [16] | Potency [17] | Potency [18] | Potency [19] | Potency [20]

C=CCOC(=O)CCCCCCCC
inactive: Potency [1] | Potency [2] | Potency [3] | Potency [4] | Potency [5] | Potency [6] | Potency [7] | Potency [8] | Potency [9] | Potency [10] | Potency [11] | Potency [12] | Potency [13] | Potency [14] | Potency [15] | Potency [16] | Potency [17] | Potency [18] | Potency [19] | Potency [20]

C[C@@H]1CCC[C@H](C)N1
inactive: Potency [1] | Potency [2] | Potency [3] | Potency [4] | Potency [5] | Potency [6] | Potency [7] | Potency [8] | Potency [9] | Potency [10] | Potency [11] | Potency [12] | Potency [13] | Potency [14] | Potency [15] | Potency [16] | Potency [17] | Potency [19] | Potency [20]

O=C1CCC(=O)N1
inactive: Potency [1] | Potency [2] | Potency [3] | Potency [4] | Potency [5] | Potency [6] | Potency [7] | Potency [8] | Potency [9] | Potency [10] | Potency [11] | Potency [12] | Potency [13] | Potency [14] | Potency [15] | Potency [16] | Potency [17] | Potency [19] | Potency [20]

C=CCCCCCCCCCCCCCCCC
inactive: activity change, negative = cytotoxicity [1] 2.1% [at 8.39 µM] | activity, positive = activation [2] 1.31% [at 8.39 µM] | activity change [3] 0.969% [at 5.22 µM, active compounds read high] | activation [4] 0.739% [at 6.97 µM] | activation [5] -0.775% [at 5.23 µM] | activation [6] -1.7% [at 5.99 µM] | activation [7] -2.36% [at 5.99 µM] | activity change, negative = cytotoxicity [8] -5.51% [at 5.99 µM] | activity change, negative = cytotoxicity [9] -2.99% [at 5.99 µM] | activity change, negative = cytotoxicity [10] -20.9% [at 5.99 µM] | activation [11] 2.83% [at 5.99 µM] | activity, negative = inhibition [12] -3.97% [at 5.62 µM] | activation [13] -2.29% [at 7.02 µM] | activity, negative = inhibition [14] -31.3% [at 5.58 µM] | activation [15] 1.23% [at 6.97 µM] | activation [16] 0.435% [at 8.39 µM] | activity change, negative = inhibition [17] -13% [at 8.39 µM] | activity change, negative = inhibition [18] -9.53% [at 8.39 µM] | activation [19] 0.185% [at 8.39 µM] | activity change, negative = inhibition [20] -1.92% [at 8.38 µM]
